# Measurements as given in PubChem BioAssay AID1572 (National Center for Advancing Translational Sciences (NCATS), 2009).
# Results filed as inconclusive are left out. Activity calls are given as the source filed them. Calls follow the shape of the dose curve; as a rule, active = well fitted curve in either direction with a large enough effect; inconclusive = small, poorly fitted or top-dose-only effect; inactive = flat fitted curve, though single readings scatter.
# Test: Total Fluorescence Confirmation Counterscreen for Inhibitors of the Interaction of Thyroid Hormone Receptor and Steroid Receptor Coregulator 2
# Conditions: Texas Red total fluorescence, TRbeta/SRC2 FP artifact counterscreen; series mostly up to 92.2 µM; total fluorescence change, both ways: at the top concentration
# Summary of the method: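 Flags fluorescent or light-absorbing compounds: after 5 hr at ambient temperature, 0.6 uM TRbeta LBD plus 20 nM SRC2 Texas Red (1uM T3, 5% DMSO) read at 555/632 nm; TF = S + 2P from parallel and perpendicular channels.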
row,SMILES,"total fluorescence change, both ways"
1,O=C(O)C1C2C=CC(O2)C1C(=O)Nc1ccc(S(=O)(=O)N2CCc3ccccc32)cc1 (centres undefined),9.53% (inactive)
2,COn1c2c(c3c4nonc4ccc31)CCCC2,5.67% (inactive)
3,CCCCCCN=CC1=C(O)CC(C)(C)CC1=O,3.03% (inactive)
4,CCC(CNc1cc(OC)cc2cccnc12)NC1CCCCC1 (centres undefined),26.9% (inactive)
5,COc1cc(C(c2c(C)[nH][nH]c2=O)c2c(C)[nH][nH]c2=O)ccc1OC(=O)c1cccc(C)c1,1.17% [at 184 µM] (inactive)
6,O=c1[nH]c(Nc2ccc(F)cc2)cc2ccccc12,3.63% (inactive)
7,C/C(=C\C(=O)c1ccccc1)Nc1ccc(O)cc1,0.528% (inactive)
8,Cc1[nH][nH]c(=O)c1C(c1ccc(-c2ccccc2C(=O)O)o1)c1c(C)[nH][nH]c1=O,-3.55% (inactive)
9,COc1ccc(CN2C(=O)Cc3c2nc(N)c2c(N)nc(N4CCCCC4)c(C#N)c32)cc1,1.08% (inactive)
